# About 37,000 (12%) of roughly 300,000 compounds were called active. The sample holds actives, similar compounds and a random draw of the others, so the mix is not that of the screen. Rule as the data show it: active = max response mostly above about 13% (no sharp cut-off); inactive = mostly below about 14%.
# Experiment: Cycloheximide Counterscreen for Small Molecule Inhibitors of Shiga Toxin; also: read at 38.3 µM for the half of the compounds with a filed dose; 0% is about no effect
# Conditions: cell reporter, cycloheximide protein synthesis inhibition counterscreen; stronger effect = higher value
row,SMILES,max response
1,Cc1ccc(-c2cc(N)on2)cc1,21% (active)
2,COc1ccccc1CN1CCN(C(c2ccccc2)c2ccccc2)CC1,-1.72% (inactive)
3,COc1ccc(C)cc1NC(=O)Nc1ccccc1SC,0.774% (inactive)
4,CC(=O)Oc1ccc(-c2nc3c(C)cccc3c(=O)o2)cc1,-4.07% (inactive)
5,CCC(C)C(=O)Nc1ccccc1N1CCN(c2ccc(F)cc2)CC1 (centres undefined),5.61% (inactive)
6,O=C(C[n+]1ccccc1)N/N=C/c1ccc(O)cc1,-3.62% (inactive)
7,CC(=O)Nc1ccc(C(=O)OCC(=O)Nc2ccc([N+](=O)[O-])cc2C(F)(F)F)cc1,-3.83% (inactive)
8,C=CCn1cc(C(=O)NCc2ccc(Cl)cc2)c(=O)c2cc(S(=O)(=O)N(CC)CC)ccc21,-6.07% (inactive)
9,CCN1C(=O)C(C(=O)NC(C)c2ccccc2)C2CC1(C)Oc1ccccc12 (centres undefined),-6.07% (inactive)
10,C[C@@]12C(=O)N(c3cccc(Br)c3)C(=O)N1[C@H](c1ccc(Cl)cc1)[C@@H]1C(=O)N(C3CCCCC3)C(=O)[C@@H]12,-2.82% (inactive)
11,Cc1ccc(S(=O)(=O)NNC(=O)/C=C/c2cccc(F)c2)cc1,-1.72% (inactive)
12,COc1ccccc1OCc1nnc(SCC(N)=O)n1-c1ccccc1,7.05% (inactive)
13,COc1cc(-c2n[nH]c(=S)n2Cc2ccccc2)cc(OC)c1OC,-3.31% (inactive)
14,COc1ccccc1C(=O)NCc1nnc(SC(C)C(=O)Nc2nccs2)n1C (centres undefined),2.76% (inactive)
15,Cc1cc(=O)n2[nH]c(-c3cccc(Cl)c3)cc2n1,6.54% (inactive)
16,CC(C)(c1ccccc1)c1ccc(OCCN2CCCC2)cc1,2.15% (inactive)
17,CC(C)(C)NC(=O)NC(=O)COC(=O)CCC1CCCCC1,-2.12% (inactive)
18,O=C(Nc1ccc2ccccc2c1)Nc1ccc2snnc2c1,14.6% (inactive)
19,CC(C)(C)NC(=O)NCc1ccco1,-1.96% (inactive)
20,COc1ccc(NC(=O)c2sccc2SCC#N)cc1,40% (active)
21,Cc1cnc(C(=O)N2CCCC(N3CCN(c4ccccc4F)CC3)C2)cn1 (centres undefined),7.17% (inactive)
22,COc1ccc(C(C(=O)NC2CCCC2)N(CCCO)C(=O)Cn2nnc(-c3ccc(C)o3)n2)cc1 (centres undefined),-4.49% (inactive)

row,SMILES,max response
1,c1c2c(cc3sc(N4CCCCC4)nc13)OCCO2,25.6% (active)
2,O=C(/C=C/c1ccc2c(c1)OCO2)NCc1cn2cc(Cl)ccc2n1,2.11% (inactive)
3,CCc1nn(CC(=O)N2CCN(c3cc(C)ccc3C)CC2)c(=O)c2cc3occc3n12,-8.63% (inactive)
4,COc1cc(/C=N\Nc2ccc([N+](=O)[O-])cn2)ccc1OCC(=O)O,15.7% (inactive)
5,O=C(NNc1ncnc2c1cnn2-c1ccccc1)c1ccco1,9.27% (inactive)
6,CC(=O)C1=C(O)C(=O)N(c2ccc(Br)cc2)C1c1ccc([N+](=O)[O-])cc1 (centres undefined),-1.92% (inactive)
7,COc1ccc2nc(NC(=O)c3ccc(Br)s3)sc2c1,67.5% (active)
8,COc1ccc(C(=O)COC(=O)c2nn(C)c(=O)c3ccccc23)c(OC)c1,4.36% (inactive)
9,O=c1[nH]c2ccc(S(=O)(=O)N3CCCC3)cc2[nH]1,-1.27% (inactive)
10,CCOCCCN1C(=O)C2C(C(=O)Nc3ccc(OCC)cc3)C3C=CC2(O3)C1C(=O)NC1CCCCC1 (centres undefined),-3.23% (inactive)
11,CCOc1cc(NC(=O)c2ccccn2)c(OCC)cc1NC(=O)c1ccc(OC)cc1,-3.64% (inactive)
12,COc1ccc(S(=O)(=O)N2CCOCC2)cc1C(=O)Nc1nc2ccccc2s1,8.09% (inactive)
13,COc1ccc(OCC(=O)N2CCOCC2)cc1,9.77% (inactive)
14,Cn1ncc(N2CCN(S(=O)(=O)c3ccc(Br)cc3)CC2)c(Cl)c1=O,-6.65% (inactive)
15,Cc1c(C(=O)NC2CCCCC2)oc2ccccc12,39.2% (active)
16,Nc1nnc(SCn2nnc3ccccc3c2=O)s1,13.9% (inactive)
17,Cc1ccccc1N1CCN(CCCN2C(=O)C3CCCCN3C2=O)CC1 (centres undefined),-0.589% (inactive)
18,O=C(/C=C/c1c(F)cccc1Cl)Nc1nn[nH]n1,-1.57% (inactive)
19,CS(=O)(=O)Nc1cccc(-c2cn3ccccc3n2)c1,19.3% (active)
20,COc1ccccc1N1CCN(/N=C/c2ccc(O)cc2O)CC1,20% (active)
21,Cc1ccc(N(C(=O)c2snc(C(N)=O)c2N)C(C(=O)NCC2CCCO2)c2c[nH]c3ccccc23)cc1 (centres undefined),-1.6% (inactive)
22,Cc1cccc(C)c1OC(=O)CSc1nnc(-c2ccccc2)o1,-2.59% (inactive)

row,SMILES,max response
1,Cc1cc(-c2ccc(C)c(S(=O)(=O)NCCCN(Cc3ccccc3)C(C)C)c2)on1,-2.55% (inactive)
2,O=C(Nc1cccc(-c2nnc(-c3ccccc3)o2)c1)C1CCCO1 (centres undefined),37.3% (active)
3,NC(=O)c1cc(S(=O)(=O)NCCCc2ccco2)cs1,-2.26% (inactive)
4,COc1ccccc1CN(C)C(=O)c1cc2ccccc2o1,7.81% (inactive)
5,O=C(Nc1cccc(S(=O)(=O)Nc2ccc(Cl)cc2)c1)c1ccc2c(c1)OCCO2,12.5% (active)
6,COc1cccc(-c2nnc(NC(=O)c3ccc(S(=O)(=O)N(CC(C)C)CC(C)C)cc3)o2)c1,-5.08% (inactive)
7,Cc1ccc(NC(=O)c2sc3nc(N)c(C#N)cc3c2N)cc1,41% (active)
8,O=[N+]([O-])c1ccc2c(c1)C(O)n1nc(-c3ccccc3)nc1S2 (centres undefined),-1.52% (inactive)
9,Cc1ccc(-c2csc(NC(=O)c3cccs3)n2)cc1,60.5% (active)
10,Cc1cc(S(=O)(=O)NCC(C)C)ccc1OCC(=O)NC1CC1,1.55% (inactive)
11,O=C(NCCCN1CCN(c2ccc(F)cc2)CC1)Nc1ccc([N+](=O)[O-])cc1,5.85% (inactive)
12,O=[N+]([O-])c1ccccc1NCc1ccc(Cl)cc1,19.5% (active)
13,Cc1cccc(NC(=O)CCN2CC(C)CC(C)C2)c1 (centres undefined),-2.06% (inactive)
14,Cc1nn(CC(=O)NC2CCCCC2)c(=O)c2cccn12,10.6% (inactive)
15,Cc1cc(C)cc(OCC(=O)NNC(=O)CCN2C(=O)c3ccccc3C2=O)c1,-0.614% (inactive)
16,Cc1ccc(CC2(O)CCN(CCOc3ccc(O)cc3)CC2)cc1,4.37% (inactive)
17,Oc1ccc(N=Cc2c(O)ccc3ccccc23)cc1,4.29% (inactive)
18,CC1(C)Cc2c(sc(NC(=O)C(=O)N3CCOCC3)c2C#N)CO1,-9.16% (inactive)
19,CC1CCCCC1NC(=O)C1CCCN1S(=O)(=O)c1cccc2nsnc12 (centres undefined),3.55% (inactive)
20,COc1ccccc1N1CCN(C(=O)CSc2ncnc3c2cnn3-c2ccc(C)c(C)c2)CC1,44.7% (active)
